For the experiment, the system named is HCoV-229E. Also on record: species or system Huh-7; HTS, protection from HCoV-229E induced cell death, luminescent cell viability (CellCounting-Lite 2.0), inhibition rate. The settings on record: 24 h post infection, 1 h compound pre-incubation, 10 µM, inhibitor.

Where a name gives a salt, the structure may show the parent alone. Read-outs that look alike come from different tables or passages of the source. Out of some 3,300 compounds screened, about 95 (3%) showed an effect of 50% or more. Only a selection was taken, and strong results are over-represented in it overall.

With `O=C(O)Cc1ccccc1O` [2-Hydroxyphenylacetic acid], the “229E Inhibition rate” value is recorded as 12.4%.

As for `CC1(C)[C@@H](O[C@H]2O[C@H](C(=O)O)[C@@H](O)[C@H](O)[C@H]2O[C@@H]2O[C@H](C(=O)O)[C@@H](O)[C@H](O)[C@H]2O)CC[C@]2(C)[C@H]3C(=O)C=C4[C@@H]5C[C@@](C)(C(=O)O)CC[C@]5(C)CC[C@@]4(C)[C@]3(C)CC[C@@H]12` [Diammonium Glycyrrhizinate], the “229E Inhibition rate” value (229E Inhibition rate, 24 h) was 0%. For `COc1ccc(C2COc3cc(O[C@@H]4O[C@H](CO)[C@@H](O)[C@H](O)[C@H]4O)ccc3C2)c(O)c1OC` (stereo partly drawn) [Isomucronulatol 7-O-glucoside], the “229E Inhibition rate” value is 13%. Still for that read-out and setting: with `COc1ccc(-c2cc(=O)c3c(O)cc(O)c(-c4cc(-c5cc(=O)c6c(O)cc(O)cc6o5)ccc4OC)c3o2)cc1` [Isoginkgetin] the figure was 6.1%. Same read-out and setting: in the case of `C=C1[C@H]2C[C@H]2[C@]2(C)Cc3occ(C)c3[C@H](O)[C@@H]12` [Lindenenol] it was 28.5%. Turning to `O=Cc1cccs1` [2-Thiophenecarboxaldehyde], the “229E Inhibition rate” value came out at 6.5%. The same measure, in the same setting: in the case of `OCc1ccccc1O` [Salicyl alcohol] it was 51.5%; in that of `COc1cc(-c2coc3cc4c(c(O)c3c2=O)OCO4)cc(O)c1OC` [Dichotomitin], 53.3%; in that of `COc1cc([C@@H]2c3cc4c(cc3[C@@H]3OC[C@H]2[C@@H]3CO)OCO4)cc(OC)c1OC` [Neoanhydropodophyllol], 9.1%. With `O=C(O)[C@H]1O[C@@H](Oc2cc(O)c3c(=O)cc(-c4ccc(O)c(O)c4)oc3c2)[C@H](O)[C@@H](O)[C@@H]1O` [Luteolin 7-O-glucuronide], the “229E Inhibition rate” value is 11.2%. Same read-out and setting: with `CCC(O)CC` [3-Pentanol] the figure was 19%. For `COc1ccc(C(C)=O)cc1O` [3-Hydroxy-4-methoxyacetophenone], the “229E Inhibition rate” value was determined as 50.5%. On to `O=C(O)/C=C/c1ccccc1` [Cinnamic acid], for which the “229E Inhibition rate” value (229E Inhibition rate, 24 h) came to 21%. On to `C=C(C)[C@H](CC=C(C)C)Cc1c(O)cc(OC)c2c1O[C@H](c1ccc(O)cc1O)CC2=O` [Kurarinone], for which the “229E Inhibition rate” value came to 19.7%. On the same count and under the same terms, in the case of `COc1cc(O)c2c(=O)cc(-c3ccc(OC)c(-c4c(O)cc(O)c5c(=O)cc(-c6ccc(O)cc6)oc45)c3)oc2c1` [Ginkgetin] it was 64.4%; in that of `CSCCC(NC(C)=O)C(=O)O` (racemic) [N-Acetyl-DL-methionine], 32.7%; in that of `CCCCCC(C)C(=O)O` (stereo not drawn) [2-Methylheptanoic acid], 47.5%. For `O=c1c(O)c(-c2ccccc2)oc2cc(O)cc(O)c12` [Galangin], the “229E Inhibition rate” value is recorded as 8%. Regarding `C=C(C)[C@@H]1CC[C@]2(C)CC[C@]3(C)[C@H](CC[C@@H]4[C@@]5(C)CCC(=O)C(C)(C)[C@@H]5CC[C@]43C)[C@@H]12` [Lupenone], the “229E Inhibition rate” value was 9.9%. `COc1ccc(-c2oc3c(CC=C(C)C)c(O)cc(O)c3c(=O)c2O)cc1` [Icaritin]: the “229E Inhibition rate” value is 8.6%. As for `COc1cc(O)c(CC=C(C)C)c2c1C(=O)CC(c1ccc(O)cc1)O2` (stereo not shown) [Isoxanthohumol], the “229E Inhibition rate” value turned out to be 23.6%. Still for that read-out and setting: with `C/C=C(/C)C(=O)O[C@@H]1[C@H](OC(=O)CC(C)C)c2c(ccc3ccc(=O)oc23)OC1(C)C` [Praeruptorin C] the figure was 32.9%; with `CCC/C=C1\OC(=O)C2=C1CC[C@H](O)[C@H]2O` [Senkyunolide I], 43.1%. For `C/C=C(/C)C(=O)O[C@H]1[C@@H](OC(C)=O)c2c(ccc3ccc(=O)oc23)OC1(C)C` [Praeruptorin A], the “229E Inhibition rate” value turned out to be 19.1%. On the same count and under the same terms, with `O=C(O)C1CSSC1` [Asparagusic acid] the figure was 15.6%. Still for that read-out and setting: with `c1cc2c(cc1O[C@H]1OC[C@H]3[C@@H]1CO[C@@H]3c1ccc3c(c1)OCO3)OCO2` [Sesamolin] the figure was 62.2%; with `c1cc2c(cc1[C@H]1OC[C@H]3[C@@H]1CO[C@@H]3c1ccc3c(c1)OCO3)OCO2` [Sesamin], 15.4%; with `CO[C@@H]1[C@H](O)[C@@H](CO)O[C@H]1n1ccc(=O)[nH]c1=O` [2′-O-Methyluridine], 20.9%. On the same count and under the same terms, in the case of `O=c1ccc2ccc(O)cc2o1` [Umbelliferone] it was 54.3%; in that of `CC1(C)Oc2cc3oc(=O)ccc3cc2C[C@@H]1O` [Decursinol], 0%. As to `CCCCCCC[C@H](O)CC(=O)CCc1ccc(O)c(OC)c1` [8-Gingerol], the “229E Inhibition rate” value is 13.3%. Consider `NCc1ccccc1O` [o-Hydroxybenzylamine], for which the “229E Inhibition rate” value is on record as 9.2%. As to `O=c1cc(-c2ccc(O)cc2)oc2cc(O)cc(O)c12` [Apigenin], the “229E Inhibition rate” value is 55.5%. The same measure, in the same setting: with `CC(=O)c1ccc(O)c(O)c1` [3',4'-Dihydroxyacetophenone] the figure was 12.4%; with `O=C(O)c1ccc(O)c(O)c1O` [2,3,4-Trihydroxybenzoic acid], 18%; with `CC(=O)c1ccc(O)c(C)c1` [4'-Hydroxy-3'-methylacetophenone], 11.7%.

Consider `COc1cc(C(=O)O)ccc1O` [Vanillic acid], for which the “229E Inhibition rate” value turned out to be 50%. Same read-out and setting: in the case of `CC(=O)O[C@H]1[C@H]2[C@H]([C@@H]3[C@H]4OC(=O)[C@@](C)(O)[C@@]5(C)C(=O)C[C@@H](C)[C@@H]([C@@H]45)[C@@]3(C)[C@H]1OC(C)=O)[C@@H](OC(C)=O)C(=O)[C@H]1C[C@@H]3O[C@@H]3[C@H](OC(C)=O)[C@]21C` [Taccalonolide C] it was 10.3%. `CN1CCC=C(C(=O)O)C1` [Arecaidine]: where the note is “229E Inhibition rate, 24 h”, the “229E Inhibition rate” value was 7.9%. For the compound `Cc1ccc(C(=O)O)cc1C` [3,4-Dimethylbenzoic acid], the “229E Inhibition rate” value was 23.9%.

In the case of `C/C=C(\C)C(=O)OC1c2c(ccc3ccc(=O)oc23)OC(C)(C)C1OC(=O)/C(C)=C/C` (stereo not shown) [Praeruptorin B], the “229E Inhibition rate” value stood at 53.9%. Take `COc1cc([C@H]2OC[C@H]3[C@@H]2CO[C@@H]3c2ccc(O[C@@H]3O[C@H](CO)[C@@H](O)[C@H](O)[C@H]3O)c(OC)c2)ccc1O[C@@H]1O[C@H](CO)[C@@H](O)[C@H](O)[C@H]1O` [Pinoresinol Diglucoside]: the “229E Inhibition rate” value is reported as 23.6%. The same measure, in the same setting: in the case of `O=C(/C=C/c1ccc(O)c(O)c1)O[C@H]1[C@H](O)C[C@](O)(C(=O)O)C[C@H]1O` [Cryptochlorogenic acid] it was 7.4%; in that of `CCc1ccc(O)cc1` [4-Ethylphenol], 20.1%; in that of `C[C@@H]1O[C@@H](O[C@H]2[C@H](O[C@H]3CC[C@@]4(C)[C@@H](CC[C@]5(C)[C@@H]4CC=C4[C@@H]6CC(C)(C)CC[C@]6(C(=O)O[C@@H]6O[C@H](CO[C@@H]7O[C@H](CO)[C@@H](O)[C@H](O)[C@H]7O)[C@@H](O)[C@H](O)[C@H]6O)CC[C@]45C)[C@]3(C)CO)OC[C@H](O)[C@@H]2O)[C@H](O)[C@H](O)[C@H]1O` [Dipsacoside B], 11.1%. In the case of `Oc1ccc([C@H]2COc3cc(O)ccc3C2)cc1` [(-)-(S)-Equol], the “229E Inhibition rate” value was determined as 8.5%. The same measure, in the same setting: with `O=C(O)[C@H](O)c1ccccc1` [D-(-)-Mandelic acid] the figure was 7.5%.

For the compound `C[C@@H]1CC[C@]2(C(=O)O[C@@H]3O[C@H](CO)[C@@H](O)[C@H](O)[C@H]3O)CC[C@]3(C)C(=CC[C@@H]4[C@@]5(C)CC[C@H](O)[C@@](C)(CO)[C@@H]5CC[C@]43C)[C@@H]2[C@]1(C)O` [Pedunculoside], the “229E Inhibition rate” value came to 10.8%. In the case of `CC1(C)CCC[C@]2(C)[C@@H](C=O)C(C=O)=CC[C@@H]12` [Polygodial], the “229E Inhibition rate” value stood at 16.5%. Take `CC(C)(O)CC[C@@H](O)[C@](C)(O)[C@H]1CC=C2C3=C(CC[C@@]21C)[C@@]1(C)C[C@H](O)[C@H](O)C[C@H]1C(=O)C3` [Podecdysone B]: the “229E Inhibition rate” value was 11.2%. On the same count and under the same terms, with `CC(C)C[C@H](NC(=O)CN)C(=O)O` [Glycyl-L-leucine] the figure was 13.8%. In the case of `O=C(/C=C/c1ccc(O)c(O)c1)O[C@@H](C(=O)O)[C@@H](OC(=O)/C=C/c1ccc(O)c(O)c1)C(=O)O` [Chicoric acid], the “229E Inhibition rate” value (229E Inhibition rate, 24 h) worked out at 8%. For `COC(=O)c1ccc(OC)c(O)c1` [Methyl isovanillate], the “229E Inhibition rate” value is 12.8%.

In the case of `C=C[C@](C)(O)CC[C@H]1C(=C)CC[C@H]2C(C)(C)CCC[C@]12C` [Manool], the “229E Inhibition rate” value amounted to 42.5%. Regarding `C[C@H](O)[C@H](O)C1=Nc2c(nc(N)[nH]c2=O)NC1` [7,8-Dihydro-L-biopterin], the “229E Inhibition rate” value is recorded as 24.5%.

Consider `N[C@@H](CCC(=O)O)C(=O)O` [L-Glutamic acid (monosodium salt)], for which the “229E Inhibition rate” value (229E Inhibition rate, 24 h) came to 12%.

`CCC1(c2ccc(O)cc2)NC(=O)N(C)C1=O` (stereo not drawn) [4-Hydroxymephenytoin]: the “229E Inhibition rate” value came to 55.5%.

`C=C(C)[C@H](CC=C(C)C)Cc1c(O)cc(OC)c2c1O[C@H](c1ccc(O)cc1O)[C@@H](O)C2=O` [Kushenol I]: the “229E Inhibition rate” value is recorded as 6.5%. Take `COc1ccc(-c2oc3c(CCC(C)(C)O)c(O)cc(O)c3c(=O)c2O)cc1` [Wushanicaritin]: the “229E Inhibition rate” value turned out to be 51.4%. The same measure, in the same setting: with `CC(=O)OCCC(C)CCC=C(C)C` (stereo not shown) [Citronellyl acetate] the figure was 16.2%. Same read-out and setting: in the case of `C=C(C)[C@H](CC=C(C)C)Cc1c(O)cc(O)c2c1O[C@H](c1ccc(O)cc1O)CC2=O` [sophoraflavanone G] it was 75.7%; in that of `COc1cc(-c2coc3cc4c(c(OC)c3c2=O)OCO4)cc(OC)c1OC` [Irisflorentin], 11.3%.

`Cc1ncc(C[n+]2csc(CCOP(=O)(O)O)c2C)c(N)n1` [Thiamine monophosphate (chloride) (dihydrate)]: the “229E Inhibition rate” value was found to be 12.1%.

For `Nc1ccccc1S(=O)(=O)O` [2-Aminobenzenesulfonic acid], the “229E Inhibition rate” value came to 0%.

Source of the values: paper PMC12431657, “Discovery and mechanistic insights of dibenzoylmethane as a broad spectrum inhibitor of coronavirus” (PLOS Pathogens, 2025).
